# Data taken from publication PMC7862700, “An all-to-all approach to the identification of sequence-specific readers for epigenetic DNA modifications on cytosine”.
# What was measured:
# Assay in all cases: DAPPL (digital affinity profiling via proximity ligation, sequencing); 10 mM Tris-HCl pH 7.5, 50 mM NaCl, 1 mM DTT, 4% glycerol, room temperature, 30 min; GST-TFs on glutathione beads, 16-mer random dsDNA library, 0.1% formaldehyde crosslink after washing; high values mean tight binding
# FLI1 = molecular target: T1, FLI1 (Homo sapiens, UniProt Q01543 1-452); conditions: protein: recombinant; tags: N-terminal GST; dsDNA, one strand shown
# T1 sequence: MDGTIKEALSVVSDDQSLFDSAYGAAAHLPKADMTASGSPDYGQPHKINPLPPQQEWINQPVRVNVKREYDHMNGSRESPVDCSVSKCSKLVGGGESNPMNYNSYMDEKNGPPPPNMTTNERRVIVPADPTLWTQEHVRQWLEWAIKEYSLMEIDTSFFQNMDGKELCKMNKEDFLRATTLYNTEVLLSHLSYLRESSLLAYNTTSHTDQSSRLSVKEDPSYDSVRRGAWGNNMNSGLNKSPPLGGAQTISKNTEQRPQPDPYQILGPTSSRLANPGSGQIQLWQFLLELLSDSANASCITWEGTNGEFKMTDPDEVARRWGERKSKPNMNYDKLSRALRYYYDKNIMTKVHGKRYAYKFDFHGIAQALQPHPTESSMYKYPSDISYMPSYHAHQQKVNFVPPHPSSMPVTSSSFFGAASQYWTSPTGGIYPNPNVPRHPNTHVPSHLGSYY
# Procedure, shortened: (§1)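 In yeast, human transcription factors were expressed with a GST fusion, then pulled down on glutathione beads and given DNA barcodes. Pooled with a tag-only sample, they were exposed to 200 nmole of a 16-mer random double-stranded DNA library (Tris/NaCl/DTT/glycerol buffer, room temperature, 30 min), washed, crosslinked with 0.1% formaldehyde, proximity-ligated using BsaI/T4 ligase for 1 h at 37 °C, PCR-amplified and read on an Illumina NextSeq500. Each hexamer's frequency of reads for a factor, divided by the matching frequency for the tag-only sample, gives the binding signal.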
# ELK1 = molecular target: T2, ELK1 (Homo sapiens, UniProt P19419 1-428); conditions: protein: recombinant; tags: N-terminal GST; dsDNA, one strand shown
# T2 sequence: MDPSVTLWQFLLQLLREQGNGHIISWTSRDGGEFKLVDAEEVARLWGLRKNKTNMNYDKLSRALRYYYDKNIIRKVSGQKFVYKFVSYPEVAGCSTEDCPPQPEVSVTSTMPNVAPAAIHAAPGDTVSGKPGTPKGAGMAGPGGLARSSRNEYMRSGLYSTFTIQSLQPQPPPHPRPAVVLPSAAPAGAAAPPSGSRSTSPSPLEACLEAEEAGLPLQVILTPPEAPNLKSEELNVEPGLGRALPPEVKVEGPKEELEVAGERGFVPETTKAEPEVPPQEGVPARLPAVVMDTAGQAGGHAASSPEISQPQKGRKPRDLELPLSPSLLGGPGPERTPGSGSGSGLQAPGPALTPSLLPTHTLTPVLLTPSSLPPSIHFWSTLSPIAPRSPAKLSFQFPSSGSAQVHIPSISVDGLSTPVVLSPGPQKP
# Procedure, shortened: as §1
# GABPA = molecular target: T3, GABPA (Homo sapiens, UniProt Q06546 1-454); conditions: protein: recombinant; tags: N-terminal GST; dsDNA, one strand shown
# T3 sequence: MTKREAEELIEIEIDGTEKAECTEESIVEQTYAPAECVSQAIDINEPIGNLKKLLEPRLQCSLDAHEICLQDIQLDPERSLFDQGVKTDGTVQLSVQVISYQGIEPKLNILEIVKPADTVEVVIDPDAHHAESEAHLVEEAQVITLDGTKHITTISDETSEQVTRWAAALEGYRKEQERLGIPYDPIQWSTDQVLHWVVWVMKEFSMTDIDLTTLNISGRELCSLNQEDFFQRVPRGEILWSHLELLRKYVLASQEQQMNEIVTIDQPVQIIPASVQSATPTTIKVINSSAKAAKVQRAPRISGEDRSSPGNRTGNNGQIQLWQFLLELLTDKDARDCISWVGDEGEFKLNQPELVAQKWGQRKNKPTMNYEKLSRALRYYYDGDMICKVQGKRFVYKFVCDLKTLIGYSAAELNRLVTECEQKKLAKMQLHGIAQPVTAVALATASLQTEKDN
# Procedure, shortened: as §1
# ERG = molecular target: T4, ERG (Homo sapiens, UniProt P11308 1-479); conditions: protein: recombinant; tags: N-terminal GST; dsDNA, one strand shown
# T4 sequence: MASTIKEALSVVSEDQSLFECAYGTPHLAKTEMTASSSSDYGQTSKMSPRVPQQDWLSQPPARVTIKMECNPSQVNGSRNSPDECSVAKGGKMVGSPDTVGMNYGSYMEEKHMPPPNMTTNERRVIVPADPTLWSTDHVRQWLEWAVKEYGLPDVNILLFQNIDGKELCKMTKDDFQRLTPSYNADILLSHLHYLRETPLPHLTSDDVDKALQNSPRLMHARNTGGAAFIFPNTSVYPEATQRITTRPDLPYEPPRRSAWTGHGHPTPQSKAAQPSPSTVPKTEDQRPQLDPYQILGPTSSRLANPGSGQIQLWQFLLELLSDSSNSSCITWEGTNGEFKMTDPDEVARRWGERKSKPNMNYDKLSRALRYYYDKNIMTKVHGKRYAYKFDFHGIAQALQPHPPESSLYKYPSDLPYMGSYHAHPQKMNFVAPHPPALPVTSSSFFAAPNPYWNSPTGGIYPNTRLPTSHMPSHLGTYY
# Procedure, shortened: as §1
# ELF1 = ELF1 (Homo sapiens, UniProt P32519 1-619); conditions: protein: recombinant; tags: N-terminal GST; dsDNA, one strand shown
# Sequence of ELF1 (P32519 whole entry): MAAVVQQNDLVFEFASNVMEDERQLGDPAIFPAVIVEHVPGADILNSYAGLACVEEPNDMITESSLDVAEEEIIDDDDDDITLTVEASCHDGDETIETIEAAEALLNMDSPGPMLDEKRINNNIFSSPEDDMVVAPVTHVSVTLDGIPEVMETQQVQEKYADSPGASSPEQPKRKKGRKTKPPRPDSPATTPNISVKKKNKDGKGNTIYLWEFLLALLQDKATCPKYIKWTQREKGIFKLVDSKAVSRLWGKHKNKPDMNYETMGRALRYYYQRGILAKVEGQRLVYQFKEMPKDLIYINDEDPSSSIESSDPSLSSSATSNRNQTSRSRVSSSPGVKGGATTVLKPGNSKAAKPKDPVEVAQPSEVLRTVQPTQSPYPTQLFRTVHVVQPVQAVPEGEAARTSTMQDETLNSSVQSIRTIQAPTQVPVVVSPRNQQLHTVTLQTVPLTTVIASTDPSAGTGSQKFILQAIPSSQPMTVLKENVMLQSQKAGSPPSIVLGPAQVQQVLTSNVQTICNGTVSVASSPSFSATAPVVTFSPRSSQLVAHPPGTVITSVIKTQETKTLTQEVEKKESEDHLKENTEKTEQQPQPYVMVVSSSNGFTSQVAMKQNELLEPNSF
# Procedure, shortened: as §1
# EHF = molecular target: T5, EHF (Homo sapiens, UniProt Q9NZC4 1-300); conditions: protein: recombinant; tags: N-terminal GST; dsDNA, one strand shown
# T5 sequence: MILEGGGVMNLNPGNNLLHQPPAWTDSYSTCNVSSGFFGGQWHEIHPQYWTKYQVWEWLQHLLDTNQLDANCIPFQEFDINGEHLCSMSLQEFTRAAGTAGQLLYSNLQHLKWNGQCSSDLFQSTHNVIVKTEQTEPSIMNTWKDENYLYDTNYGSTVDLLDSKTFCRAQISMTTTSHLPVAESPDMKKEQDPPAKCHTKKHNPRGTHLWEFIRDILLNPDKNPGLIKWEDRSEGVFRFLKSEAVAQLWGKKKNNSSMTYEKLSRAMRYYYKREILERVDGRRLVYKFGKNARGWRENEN
# Procedure, shortened: as §1
# SPI1 = SPI1 (Homo sapiens, UniProt P17947 1-270); conditions: protein: recombinant; tags: N-terminal GST; dsDNA, one strand shown
# Procedure, shortened: as §1
# SPIB = SPIB (Homo sapiens, UniProt Q01892 1-262); conditions: protein: recombinant; tags: N-terminal GST; dsDNA, one strand shown
# Sequence of SPIB (Q01892 whole entry): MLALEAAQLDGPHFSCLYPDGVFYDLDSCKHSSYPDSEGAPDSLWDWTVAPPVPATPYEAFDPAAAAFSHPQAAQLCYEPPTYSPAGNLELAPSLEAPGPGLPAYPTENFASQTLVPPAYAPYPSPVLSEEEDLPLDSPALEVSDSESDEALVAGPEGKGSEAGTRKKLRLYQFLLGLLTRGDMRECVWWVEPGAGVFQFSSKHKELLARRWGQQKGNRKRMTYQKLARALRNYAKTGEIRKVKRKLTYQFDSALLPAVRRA
# Procedure, shortened: as §1
# ELK3 = molecular target: T6, ELK3 (Homo sapiens, UniProt P41970 1-407); conditions: protein: recombinant; tags: N-terminal GST; dsDNA, one strand shown
# T6 sequence: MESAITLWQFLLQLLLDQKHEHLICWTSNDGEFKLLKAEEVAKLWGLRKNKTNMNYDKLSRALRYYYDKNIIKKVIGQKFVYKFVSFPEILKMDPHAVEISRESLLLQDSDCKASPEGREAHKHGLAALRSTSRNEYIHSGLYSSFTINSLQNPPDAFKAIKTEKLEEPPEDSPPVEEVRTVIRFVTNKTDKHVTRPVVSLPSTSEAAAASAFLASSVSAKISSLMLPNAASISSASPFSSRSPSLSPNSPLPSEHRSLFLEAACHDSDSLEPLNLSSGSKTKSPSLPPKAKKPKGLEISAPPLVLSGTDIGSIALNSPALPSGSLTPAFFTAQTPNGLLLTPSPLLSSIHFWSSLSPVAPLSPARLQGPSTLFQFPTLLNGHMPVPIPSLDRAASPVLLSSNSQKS
# Procedure, shortened: as §1
# FEV = molecular target: T7, FEV (Homo sapiens, UniProt Q99581 1-238); conditions: protein: recombinant; tags: N-terminal GST; dsDNA, one strand shown
# T7 sequence: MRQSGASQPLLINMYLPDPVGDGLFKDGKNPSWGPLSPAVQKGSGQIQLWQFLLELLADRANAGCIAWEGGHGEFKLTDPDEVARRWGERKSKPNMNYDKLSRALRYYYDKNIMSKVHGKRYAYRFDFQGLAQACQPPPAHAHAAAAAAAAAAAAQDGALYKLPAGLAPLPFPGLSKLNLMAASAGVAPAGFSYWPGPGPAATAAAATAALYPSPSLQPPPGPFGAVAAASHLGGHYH
# Procedure, shortened: as §1
# ETV5 = ETV5 (Homo sapiens, UniProt P41161 1-510); conditions: protein: recombinant; tags: N-terminal GST; dsDNA, one strand shown
# Sequence of ETV5 (P41161 whole entry): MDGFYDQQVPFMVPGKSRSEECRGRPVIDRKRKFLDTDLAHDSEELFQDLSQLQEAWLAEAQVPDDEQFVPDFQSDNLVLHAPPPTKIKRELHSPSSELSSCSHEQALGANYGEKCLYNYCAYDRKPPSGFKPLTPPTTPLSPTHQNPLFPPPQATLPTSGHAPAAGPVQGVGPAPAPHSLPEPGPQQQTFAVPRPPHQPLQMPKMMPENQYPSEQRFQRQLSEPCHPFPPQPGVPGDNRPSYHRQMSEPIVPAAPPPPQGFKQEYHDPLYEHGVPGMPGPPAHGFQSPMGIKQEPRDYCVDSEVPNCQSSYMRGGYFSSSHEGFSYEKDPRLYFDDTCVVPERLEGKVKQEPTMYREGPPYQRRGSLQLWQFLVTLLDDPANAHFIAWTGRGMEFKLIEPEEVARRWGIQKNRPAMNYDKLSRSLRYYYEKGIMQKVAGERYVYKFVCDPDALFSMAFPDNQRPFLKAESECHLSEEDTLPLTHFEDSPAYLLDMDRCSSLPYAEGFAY
# Procedure, shortened: as §1
# HSF1 = HSF1 (Homo sapiens, UniProt Q00613 1-529); conditions: protein: recombinant; tags: N-terminal GST; chain copies: 3; dsDNA, one strand shown
# Sequence of HSF1 (Q00613 whole entry): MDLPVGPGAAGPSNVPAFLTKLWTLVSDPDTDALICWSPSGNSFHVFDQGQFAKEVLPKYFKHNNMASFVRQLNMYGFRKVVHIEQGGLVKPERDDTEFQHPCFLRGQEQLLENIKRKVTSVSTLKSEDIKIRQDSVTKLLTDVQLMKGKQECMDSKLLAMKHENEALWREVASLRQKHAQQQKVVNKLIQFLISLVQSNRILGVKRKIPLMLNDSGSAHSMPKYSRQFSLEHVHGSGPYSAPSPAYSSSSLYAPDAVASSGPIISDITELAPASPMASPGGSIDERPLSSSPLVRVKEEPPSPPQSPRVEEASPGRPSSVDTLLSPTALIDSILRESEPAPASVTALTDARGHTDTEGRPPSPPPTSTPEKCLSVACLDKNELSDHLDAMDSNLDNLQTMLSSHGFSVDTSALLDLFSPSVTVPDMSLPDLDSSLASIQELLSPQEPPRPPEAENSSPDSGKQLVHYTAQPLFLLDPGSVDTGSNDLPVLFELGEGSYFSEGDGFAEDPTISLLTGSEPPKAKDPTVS
# Procedure, shortened: as §1
# SPIC = molecular target: T8, SPIC (Homo sapiens, UniProt Q8N5J4 1-248); conditions: protein: recombinant; tags: N-terminal GST; dsDNA, one strand shown
# T8 sequence: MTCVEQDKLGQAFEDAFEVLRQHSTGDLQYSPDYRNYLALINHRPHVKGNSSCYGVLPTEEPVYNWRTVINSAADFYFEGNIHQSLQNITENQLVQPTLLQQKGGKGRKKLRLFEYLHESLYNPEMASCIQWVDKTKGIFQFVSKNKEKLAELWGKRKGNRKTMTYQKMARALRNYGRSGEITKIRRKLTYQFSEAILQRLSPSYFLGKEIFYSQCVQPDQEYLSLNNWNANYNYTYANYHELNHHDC
# Procedure, shortened: as §1
# ELF4 = ELF4 (Homo sapiens, UniProt Q99607 1-663); conditions: protein: recombinant; tags: N-terminal GST; dsDNA, one strand shown
# Sequence of ELF4 (Q99607 whole entry): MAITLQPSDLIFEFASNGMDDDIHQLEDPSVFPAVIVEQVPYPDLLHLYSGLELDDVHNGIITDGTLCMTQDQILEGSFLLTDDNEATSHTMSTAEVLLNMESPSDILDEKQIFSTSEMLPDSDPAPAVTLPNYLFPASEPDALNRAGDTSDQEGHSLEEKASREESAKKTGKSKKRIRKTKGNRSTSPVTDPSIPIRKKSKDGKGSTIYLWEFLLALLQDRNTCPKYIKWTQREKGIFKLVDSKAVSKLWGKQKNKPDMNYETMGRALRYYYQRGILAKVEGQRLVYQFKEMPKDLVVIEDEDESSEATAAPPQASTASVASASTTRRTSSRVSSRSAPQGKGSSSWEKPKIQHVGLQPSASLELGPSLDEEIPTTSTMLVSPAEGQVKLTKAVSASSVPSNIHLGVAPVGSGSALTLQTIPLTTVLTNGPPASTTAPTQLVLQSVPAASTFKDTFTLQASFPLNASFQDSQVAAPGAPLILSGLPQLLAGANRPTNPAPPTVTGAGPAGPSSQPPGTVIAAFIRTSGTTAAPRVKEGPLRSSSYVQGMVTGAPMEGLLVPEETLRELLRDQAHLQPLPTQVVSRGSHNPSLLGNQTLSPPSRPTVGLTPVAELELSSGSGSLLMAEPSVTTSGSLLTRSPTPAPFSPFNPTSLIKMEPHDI
# Procedure, shortened: as §1
# ELK4 = molecular target: T9, ELK4 (Homo sapiens, UniProt P28324-2 1-405); conditions: protein: recombinant; tags: N-terminal GST; dsDNA, one strand shown
# T9 sequence: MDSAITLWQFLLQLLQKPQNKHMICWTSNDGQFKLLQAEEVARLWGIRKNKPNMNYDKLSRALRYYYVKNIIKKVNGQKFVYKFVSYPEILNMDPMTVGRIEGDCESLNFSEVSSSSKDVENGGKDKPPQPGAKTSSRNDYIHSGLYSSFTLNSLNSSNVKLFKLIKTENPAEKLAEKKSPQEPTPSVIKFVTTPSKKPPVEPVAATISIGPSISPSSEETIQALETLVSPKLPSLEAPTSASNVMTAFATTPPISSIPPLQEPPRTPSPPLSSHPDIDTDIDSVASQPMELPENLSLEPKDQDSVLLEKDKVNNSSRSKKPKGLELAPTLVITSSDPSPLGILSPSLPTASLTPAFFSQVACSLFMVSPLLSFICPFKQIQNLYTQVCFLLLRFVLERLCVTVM
# Procedure, shortened: as §1
# ETV2 = molecular target: T10, ETV2 (Homo sapiens, UniProt O00321 1-342); conditions: protein: recombinant; tags: N-terminal GST; dsDNA, one strand shown
# T10 sequence: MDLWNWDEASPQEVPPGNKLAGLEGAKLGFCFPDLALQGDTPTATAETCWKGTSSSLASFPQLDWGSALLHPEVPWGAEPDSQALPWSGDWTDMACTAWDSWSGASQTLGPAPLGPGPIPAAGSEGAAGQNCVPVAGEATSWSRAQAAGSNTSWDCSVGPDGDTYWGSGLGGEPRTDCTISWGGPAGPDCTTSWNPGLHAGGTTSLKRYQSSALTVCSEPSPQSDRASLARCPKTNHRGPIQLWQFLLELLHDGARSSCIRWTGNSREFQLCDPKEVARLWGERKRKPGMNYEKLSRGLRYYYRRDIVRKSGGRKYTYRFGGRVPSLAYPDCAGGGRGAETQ
# Procedure, shortened: as §1
# ELF3 = molecular target: T11, ELF3 (Homo sapiens, UniProt P78545 1-371); conditions: protein: recombinant; tags: N-terminal GST; dsDNA, one strand shown
# T11 sequence: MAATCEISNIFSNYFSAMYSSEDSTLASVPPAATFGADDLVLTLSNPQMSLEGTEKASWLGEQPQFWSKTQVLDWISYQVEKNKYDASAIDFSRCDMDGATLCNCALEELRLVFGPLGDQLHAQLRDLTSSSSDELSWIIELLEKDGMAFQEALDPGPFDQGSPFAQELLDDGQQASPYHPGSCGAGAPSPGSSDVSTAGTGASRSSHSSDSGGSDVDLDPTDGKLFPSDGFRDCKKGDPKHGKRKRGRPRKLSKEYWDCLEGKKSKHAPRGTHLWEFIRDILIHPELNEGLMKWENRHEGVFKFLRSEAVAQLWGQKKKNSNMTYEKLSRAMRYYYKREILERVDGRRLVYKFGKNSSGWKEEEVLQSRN
# Procedure, shortened: as §1
# ETV1 = ETV1 (Homo sapiens, UniProt P50549 1-477); conditions: protein: recombinant; tags: N-terminal GST; dsDNA, one strand shown
# Sequence of ETV1 (P50549 whole entry): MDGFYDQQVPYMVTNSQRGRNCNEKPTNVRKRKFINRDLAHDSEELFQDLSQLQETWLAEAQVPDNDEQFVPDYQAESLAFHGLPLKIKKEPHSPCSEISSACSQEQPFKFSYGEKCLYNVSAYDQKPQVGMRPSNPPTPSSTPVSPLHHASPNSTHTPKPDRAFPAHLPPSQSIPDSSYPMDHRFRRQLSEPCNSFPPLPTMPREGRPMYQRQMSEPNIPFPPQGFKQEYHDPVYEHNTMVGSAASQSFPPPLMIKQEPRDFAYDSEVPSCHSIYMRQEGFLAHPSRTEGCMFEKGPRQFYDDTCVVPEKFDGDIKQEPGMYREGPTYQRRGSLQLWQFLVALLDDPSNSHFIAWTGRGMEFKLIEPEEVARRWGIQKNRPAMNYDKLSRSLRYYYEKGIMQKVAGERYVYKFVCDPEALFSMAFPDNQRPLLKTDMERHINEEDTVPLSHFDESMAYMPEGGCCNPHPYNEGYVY
# Procedure, shortened: as §1
sequence,measurement,setting,value
GTGTTC,binding signal,FLI1,"1.13 fold enrichment (6-mer frequency, TF over GST control)"
same,binding signal,ELK1,"1.25 fold enrichment (6-mer frequency, TF over GST control)"
same,binding signal,GABPA,"1.26 fold enrichment (6-mer frequency, TF over GST control)"
same,binding signal,ERG,"1.22 fold enrichment (6-mer frequency, TF over GST control)"
same,binding signal,ELF1,"1.1 fold enrichment (6-mer frequency, TF over GST control)"
same,binding signal,EHF,"1.15 fold enrichment (6-mer frequency, TF over GST control)"
same,binding signal,SPI1,"1.28 fold enrichment (6-mer frequency, TF over GST control)"
same,binding signal,SPIB,"1.09 fold enrichment (6-mer frequency, TF over GST control)"
same,binding signal,ELK3,"1.1 fold enrichment (6-mer frequency, TF over GST control)"
same,binding signal,FEV,"1.08 fold enrichment (6-mer frequency, TF over GST control)"
same,binding signal,ETV5,"1.14 fold enrichment (6-mer frequency, TF over GST control)"
same,binding signal,HSF1,"1.12 fold enrichment (6-mer frequency, TF over GST control)"
same,binding signal,SPIC,"1.36 fold enrichment (6-mer frequency, TF over GST control)"
same,binding signal,ELF4,"1.12 fold enrichment (6-mer frequency, TF over GST control)"
same,binding signal,ELK4,"1.25 fold enrichment (6-mer frequency, TF over GST control)"
same,binding signal,ETV2,"1.15 fold enrichment (6-mer frequency, TF over GST control)"
same,binding signal,ELF3,"1.19 fold enrichment (6-mer frequency, TF over GST control)"
same,binding signal,ETV1,"1.14 fold enrichment (6-mer frequency, TF over GST control)"
